Measurements reported in PubChem BioAssay AID651956 (Broad Institute, 2012).
Entries with a potency or affinity are not part of this list. Inconclusive results are not listed. Calls of active or inactive are those of the source.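 Rule for the calls: active = in every test run, a fitted half-maximal concentration for signal decrease at or below twice the highest tested concentration; inconclusive = runs disagree, flat 30 to 70% decrease, or poor fit; inactive = the rest.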

Experiment: activation of miR-122 Renilla sensor silencing – cell-based, Huh7 psiCHECK-miR122, Renilla luciferase, cherry-picked, dose response (AID 651956);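 note: Renilla luciferase from a miR-122 sensor reporter so lower signal means miR-122 activation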
Conditions: Huh7 psiCHECK-miR122 Renilla luciferase reporter, 48 h; series mostly up to 35 µM
With CN(C[C@H]1[C@H](c2ccccc2)[C@@H](CO)N1CC1CC1)C(=O)c1cccc(F)c1 the outcome was “inactive”.
In the case of CC1CCN(CCc2nc3cc(NC(=O)Nc4ccccc4)ccc3n2C)CC1, the outcome is reported as “inactive”.
With C[C@H](CO)N1C[C@H](C)[C@@H](CN(C)CC2CCCCC2)OCCCC[C@H](C)Oc2ccc(NC(=O)Nc3cccc4ccccc34)cc2C1=O the outcome was “inactive”.
For COCC(=O)N(C[C@H]1[C@H](c2ccccc2)[C@H](CO)N1C(=O)NC(C)C)C(C)C, the outcome was “inactive”.
In the case of COC(=O)C[C@@H]1CC[C@@H]2[C@@H](COc3ccc(NC(=O)c4cc(F)cc(F)c4)cc3C(=O)N2C)O1, the outcome is reported as “inactive”.
For CCCNC(=O)C[C@H]1CC[C@H]2[C@H](COc3ccc(NC(=O)c4ccc(C(F)(F)F)cc4)cc3C(=O)N2C)O1, the outcome was “inactive”.
With Cc1nnsc1Sc1cccc(C(F)(F)F)c1 the outcome was “inactive”.
With Cc1ccc(-c2ccc3c(c2)O[C@H](CN(C)C(=O)CC2CC2)[C@H](C)CN([C@@H](C)CO)S3(=O)=O)cc1 the outcome was “inactive”.
In the case of CCN(C[C@H]1N[C@@H](CO)[C@@H]1c1ccc(C2=CCCC2)cc1)C(=O)c1ccncc1, the outcome is reported as “inactive”.
With O=C(c1cccc(F)c1)N1C[C@@H]2[C@H](c3ccccc31)[C@H](CO)N2C(=O)Cc1ccccc1 the outcome was “inactive”.
For COc1ccccc1CNc1nc(Nc2ccccc2Cl)c2sccc2n1, the outcome was “inactive”.
In the case of CO[C@@H]1CN(C)C(=O)c2cc(NC(=O)NC(C)C)ccc2OC[C@H](C)N(Cc2cncnc2)C[C@H]1C, the outcome is reported as “inactive”.
With CC(C)NC(=O)N1C[C@@H]2[C@H](c3ccccc31)[C@H](CO)N2Cc1ccccc1 the outcome was “inactive”.
With COc1cccc(NC(=O)N2[C@H](CO)[C@@H](c3ccccc3)[C@H]2CNCC(C)C)c1 the outcome was “inactive”.
With Cc1cc(C(=O)Nc2ccc3c(c2)C(=O)N(C)[C@H]2CC[C@H](CC(=O)N[C@@H](C)c4ccccc4)O[C@H]2CO3)no1 the outcome was “inactive”.
In the case of CN1C(=O)c2cc(NC(=O)c3cccc(C(F)(F)F)c3)ccc2OC[C@@H]2O[C@@H](CC(=O)NCCN3CCCC3)CC[C@@H]21, the outcome is reported as “inactive”.
With CN1C(=O)c2cc(NC(=O)Nc3ccc(Cl)cc3)ccc2OC[C@@H]2O[C@@H](CC(=O)NCCN3CCCCC3)CC[C@H]21 the outcome was “inactive”.
In the case of CC(C)NC(=O)N1[C@H](CO)[C@@H](c2ccccc2)[C@@H]1CN(C)C(=O)c1cccnc1, the outcome is reported as “inactive”.
With CCCNC(=O)C[C@@H]1CC[C@@H]2[C@H](COc3ccc(NC(=O)c4cc(F)cc(F)c4)cc3C(=O)N2C)O1 the outcome was “inactive”.
In the case of CNC(=O)C[C@H]1CC[C@H]2[C@H](COc3ccc(NC(=O)c4cccc(OC)c4)cc3C(=O)N2C)O1, the outcome is reported as “inactive”.
For CNC(=O)c1nc(C)n(-c2cc(Cl)cc(Cl)c2)n1, the outcome was “inactive”.
In the case of COc1ccc(-c2nc(NC(=O)CSc3nnc(C)s3)ns2)cc1, the outcome is reported as “inactive”.
In the case of CCC(=O)N1[C@H](CO)[C@H](c2ccccc2)[C@@H]1CN(C(C)C)S(C)(=O)=O, the outcome is reported as “inactive”.
For COCCNC(=O)C[C@H]1CC[C@@H]2[C@H](COc3ccc(NC(=O)c4cnccn4)cc3C(=O)N2C)O1, the outcome was “inactive”.
For Cc1ccc(Nc2c(-c3ccccn3)nc3cc(C)ccn23)cc1, the outcome was “inactive”.
In the case of COc1cccc(CNC(=O)C[C@H]2CC[C@@H]3[C@@H](COc4ccc(NC(C)=O)cc4C(=O)N3C)O2)c1, the outcome is reported as “inactive”.
In the case of CCC(=O)N(C)C[C@@H]1[C@@H](c2ccccc2)[C@H](CO)N1Cc1cccnc1, the outcome is reported as “inactive”.
With CC(C)C(=O)Nc1ccc2c(c1)C(=O)N(C)[C@@H]1CC[C@H](CC(=O)N[C@H](C)c3ccccc3)O[C@@H]1CO2 the outcome was “inactive”.
In the case of CN1C(=O)c2cc(NC(=O)Cc3ccccc3)ccc2OC[C@H]2O[C@@H](CC(=O)NCc3ccc(Cl)cc3)CC[C@@H]21, the outcome is reported as “inactive”.
In the case of CNC(=O)C[C@H]1CC[C@@H]2[C@H](COc3ccc(NC(=O)NC(C)C)cc3C(=O)N2C)O1, the outcome is reported as “inactive”.
In the case of CCOc1ccc(C(CCc2ccccc2)NC(=O)c2ccccc2F)cc1OCC (stereo not drawn), the outcome is reported as “inactive”.
In the case of CCCCCn1c(=O)[nH]c2cc(C(=O)NCCN3C(C)CCCC3C)ccc2c1=O (stereo not drawn), the outcome is reported as “inactive”.
In the case of O=C(COc1cccc2ccccc12)Nc1nc2ccccc2[nH]1, the outcome is reported as “inactive”.
With CN(C)CCCN(C(=O)CCc1ccccc1)c1nc2ccc(Br)cc2s1 the outcome was “inactive”.
With CC(=O)N(C)C[C@@H]1[C@@H](c2ccccc2)[C@H](CO)N1C(=O)C1CCC1 the outcome was “inactive”.
In the case of CC(C)C(=O)Nc1ccc2c(c1)C(=O)N(C)[C@@H]1CC[C@@H](CC(=O)NCCc3ccccc3)O[C@H]1CO2, the outcome is reported as “inactive”.
With OC[C@H]1[C@@H](c2ccccc2)[C@@H](CNCC2CCC2)N1CC1CC1 the outcome was “inactive”.
With CCCNC(=O)C[C@@H]1CC[C@@H]2[C@@H](COc3ccc(NS(=O)(=O)c4ccccc4C)cc3C(=O)N2C)O1 the outcome was “inactive”.
